Assay [1] has as its system XIP peptide (Xip251-270) binding. In words: XIP fragment 251-270 binding compounds – biochemical, small-molecule microarray, fluorescence 635/667 nm, 0.1 µg/mL protein, primary screen (AID 1182). To be noted: fluorescent protein binding, 635 nm, higher = more signal, called active from +8 up or from −8 down.
For a further assay, the system named is XIP peptide (Xip251-270). The assay is described as follows: compounds binding XIP fragment 251-270 – biochemical, small-molecule microarray, fluorescence 635/667 nm, 0.5 µg/mL protein, primary screen (AID 1183). The settings on record: fluorescence 635 nm, higher = more signal.
The nature of assay [2]: blood-stage malaria parasite viability loss – strain 3D7, DAPI fluorescence, 100 nL, primary screen (AID 1184).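 Note: parasites grown inside human red blood cells in medium with human serum.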 The settings on record: P. falciparum 3D7 growth, 3 d, higher = more signal.
The target of assay [3] is Homeobox protein Hox-A13 (Mus musculus) (UniProt Q62424). In words: disruptors of Hoxa13 oligonucleotide interaction – biochemical, fluorescence polarization, labeled oligonucleotide, primary screen (AID 1185). The settings on record: Hoxa13:DNA binding, 15 min, higher = more signal, called active from +8 up or from −8 down. (In general: Polarisation of emitted light reports the rotation of a fluorescent probe.)
Homeobox protein Hox-A13 (Mus musculus), sequence (Q62424 whole entry, looked up): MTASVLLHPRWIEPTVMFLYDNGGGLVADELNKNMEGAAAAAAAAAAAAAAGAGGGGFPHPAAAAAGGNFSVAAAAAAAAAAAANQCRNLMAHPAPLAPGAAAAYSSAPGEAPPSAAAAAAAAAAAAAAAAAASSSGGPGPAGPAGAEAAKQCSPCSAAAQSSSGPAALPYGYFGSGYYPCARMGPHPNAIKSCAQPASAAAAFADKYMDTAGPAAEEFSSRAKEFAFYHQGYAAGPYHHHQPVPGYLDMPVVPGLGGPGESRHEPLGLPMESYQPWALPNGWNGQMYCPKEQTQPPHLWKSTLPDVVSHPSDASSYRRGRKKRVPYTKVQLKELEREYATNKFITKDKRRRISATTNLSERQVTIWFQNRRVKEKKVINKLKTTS

Assay [4] can be described thus: blockers of DNA damage checkpoint Chk1 activation – imaging, HeLa, hydroxyurea, phospho-Chk1 antibody, percent positive cells, primary screen (AID 1186). The settings on record: hydroxyurea-induced phospho-Chk1 immunofluorescence imaging, higher = more signal.
The nature of assay [5]: blockers of DNA damage checkpoint Chk1 activation – imaging, HeLa, hydroxyurea, phospho-Chk1 nuclear intensity, primary screen (AID 1187). To be noted: hydroxyurea-induced phospho-Chk1 immunofluorescence imaging, higher = more signal.

Calls of active or inactive are those of the source. Unless noted, the rule behind the calls is not given here.

Take `C=CCOC(=O)[C@H]1[C@@H]2C(=O)O[C@@H](c3ccccc3)[C@@H](c3ccccc3)N2[C@@H](c2ccc(OCCOC(=O)[C@H]3C[C@H]4C(=O)N5CCC[C@H]5C(=O)N4[C@H]3c3ccc(O)cc3)cc2)[C@]12C(=O)Nc1ccc(I)cc12`: the values for the composite z-score (in assay [1]; in the assay on XIP peptide (Xip251-270)) were 2.85 (inactive) and 0.84, respectively. Besides, the z-score in assay [2] was -1.28; in assay [3] it was 0.622 (inactive); in assay [4], -0.187 (inactive); in assay [5], 0.366 (inactive).
As for `CC[C@@H]1C=C(C(=O)O)[C@H](c2ccco2)N1S(=O)(=O)c1ccc(C)cc1`, the composite z-score is 3.88 (inactive) in assay [1] and -0.265 with XIP peptide (Xip251-270). The z-score in assay [2] was -0.761; in assay [3] it was -4.78 (inactive); in assay [4], 0.186 (inactive); in assay [5], 0.162 (inactive).
As for `CN(C)CCCNC(=O)[C@@]1(c2ccc([N+](=O)[O-])cc2)CC(=O)N(C2CCCCC2)[C@@H]1c1ccc(CO)cc1`, the composite z-score was -0.209 (inactive) in assay [1] and -0.0124 with XIP peptide (Xip251-270). Moreover, the z-score in assay [2] was -1.11; in assay [3], -0.842 (inactive); in assay [4] it was -0.196 (inactive); in assay [5] it was -0.495 (inactive).
As to `CCOC(=O)[C@H]1C/C=C/C[C@H](C(=O)OCC)C(=O)O[C@H]2[C@@H](OC)O[C@H](CO)[C@@H](OC(=O)Nc3ccc(C#N)cc3)[C@@H]2OC1=O`, the composite z-score in assay [1] is 1.09 (inactive); in the assay with XIP peptide (Xip251-270), 0.84. Besides, the z-score in assay [2] was -2.07; in assay [3] it was -1.69 (inactive); in assay [4], -0.892 (inactive); in assay [5], -1.88 (inactive).
Regarding `C=CCNC(=O)[C@@H]1[C@H]2C(=O)O[C@H](c3ccccc3)[C@H](c3ccccc3)N2[C@H](c2ccc(OCCO)cc2)[C@@]12C(=O)Nc1ccc(C#CCCO)cc12`, the composite z-score in assay [1] is 0.95 (inactive); in the assay on XIP peptide (Xip251-270) it was 0.77. Also, the z-score was -1.02 in assay [2], -3.63 (inactive) in assay [3], 0.0523 (inactive) in assay [4] and 0.205 (inactive) in assay [5].
With `[N-]=[N+]=NCc1ccccc1[C@@H]1OC(c2ccc(OCCCO)cc2)=N[C@]1(CCS(=O)(=O)c1ccccc1)C(=O)NCCN1CCOCC1`, the composite z-score is 1.16 (inactive) in assay [1] and 0.853 in the assay on XIP peptide (Xip251-270). The z-score in assay [2] was -2.19; in assay [3], -2.41 (inactive); in assay [4], 0.0054 (inactive); in assay [5], -0.373 (inactive).
As to `CCCCC=C[C@@H](NC(=O)Oc1cccc(C(F)(F)F)c1)c1ccccc1`, the composite z-score in assay [1] is -0.361 (inactive); with XIP peptide (Xip251-270), 0.168. The z-score in assay [2] is -1.01; in assay [3], -0.127 (inactive); in assay [4], 0.38 (inactive); in assay [5], -0.018 (inactive).
`COC(=O)[C@@]1(Cc2ccc(OC)cc2)[C@H]2c3cc(C(=O)N(C)C)n(Cc4cccc5ccccc45)c3C[C@H]2CN1C(=O)c1ccccc1`: the composite z-score was 0.237 (inactive) in assay [1] and 0.822 in the assay on XIP peptide (Xip251-270). Besides, the z-score in assay [2] was -1.61; in assay [3], -4.2 (inactive); in assay [4], 0.0329 (inactive); in assay [5] it was -0.19 (inactive).
For the compound `C=CCC(OC(C)=O)[C@@H]1[C@@H](N(Cc2ccc(-c3cccc(C(F)(F)F)c3)o2)C(=O)c2ccc(-c3ccccc3)cc2)c2cc(OCCCO)ccc2N1C(=O)c1ccc(-c2ccccc2)cc1` (stereo partly drawn), the composite z-score in assay [1] is -0.462 (inactive); with XIP peptide (Xip251-270), -1.09. Moreover, the z-score was -0.29 in assay [2], -0.737 (inactive) in assay [3], 0.216 (inactive) in assay [4] and 0.187 (inactive) in assay [5].
Regarding `C#CCNC(=O)[C@H](Cc1ccccc1)NC(=O)CCC(=O)O`, the composite z-score in assay [1] is 0.234 (inactive); in the assay with XIP peptide (Xip251-270), -1.75. The z-score is -0.213 in assay [2], -0.118 (inactive) in assay [3], -0.482 (inactive) in assay [4] and -0.815 (inactive) in assay [5].
For the compound `[N-]=[N+]=NCc1ccccc1[C@@H]1OC(c2ccc(OCCCO)cc2)=N[C@]1(Cc1ccccc1N=[N+]=[N-])C(=O)N1CCOCC1`, the values for the composite z-score (in assay [1]; in the assay with XIP peptide (Xip251-270)) were 0.129 (inactive) and 0.706, respectively. Besides, the z-score in assay [2] was -2.03; in assay [3], -2.15 (inactive); in assay [4], 0.0823 (inactive); in assay [5], 0.515 (inactive).
As to `COC(=O)[C@@]1(Cc2ccccc2)[C@H]2c3cc(C(=O)N4CCCC4)n(CC4CC4)c3C[C@H]2CN1C(=O)c1ccccc1`, the composite z-score in assay [1] was 0.258 (inactive); in the assay on XIP peptide (Xip251-270) it was 0.628. Moreover, the z-score in assay [2] was -1.79; in assay [3] it was -5.17 (inactive); in assay [4] it was 0.874 (inactive); in assay [5] it was 0.76 (inactive).
Turning to `C=CCNC(=O)[C@H]1[C@@H]2C(=O)O[C@@H](c3ccccc3)[C@@H](c3ccccc3)N2[C@@H](c2ccc(O)cc2)[C@]12C(=O)N(C(=O)OCCOC)c1ccc(C#CCNC(N)=O)cc12`, the figures for the composite z-score (in assay [1]; in the assay with XIP peptide (Xip251-270)) were 0.17 (inactive) and 0.53, respectively. The z-score is 2.38 in assay [2], -3.07 (inactive) in assay [3], -0.237 (inactive) in assay [4] and -0.625 (inactive) in assay [5].

(Values after PubChem BioAssay.)
